# Bioassay records deposited in PubChem BioAssay by National Center for Advancing Translational Sciences (NCATS).
# SW480 rerep – DNA re-replication induction in SW480 cells | SW480 DNA re-replication, Hoechst DNA content imaging, 48 h | Potency, µM (doses to about 46.1 µM), without a hit: at the top dose re-replication activation, hits mostly activators | 1.8% of 340,000 active | AID 624297; also: % of control where 0% means no effect; nearly all actives have a fitted effect of over 55% in size
#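 First, 250 cells per well were seeded. Next, compound or vehicle (23 nL) was pinned in, plates sat 48 hr at 37 C. Finally Hoechst was added for 40 min before fluorescence scanning.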
# HT1080 IDH1KD tx – toxicity to HT-1080 IDH1 knockdown cells (counter line); HT-1080 IDH1 knockdown viability, ATP luminescence, 48 h; Potency, µM (titrated, usually from 46.1 µM), for the others: at the highest dose activity, negative = toxicity, usual class: cytotoxic; 2% of 360,000 active; AID 686971;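 also: 0% = DMSO wells and -100% = cell-free medium wells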
#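 In this qHTS, HT-1080 cells depleted of IDH1 are exposed for 48 h at 37 °C to compound titrations. Toxicity is scored from CellTiter-Glo luminescence, with DMSO as full viability and medium alone as none.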
# KB-V1 cytotox – kills drug-selected multidrug resistant KB-V1 cells; KB-V1 MDR cells viability, CellTiter-Glo, 72 h; Potency, µM (top dose mostly 46.1 µM), usual class: cytotoxic; 3.4% of 400,000 active; also: % is scaled to controls: 0 for no effect and ±100 for the full control effect; nearly all actives have a fitted effect of over 60% in size
#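 Cytotoxicity toward P-gp-expressing KB-V1 cells was determined as loss of CellTiter-Glo luminescence after 72 h at 37 degrees C. Compounds were tested in quantitative HTS format across a concentration range, with curves fitted to normalized data.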
# HT1080-NT tox – kills 2HG-producing HT-1080-NT fibrosarcoma cells; HT-1080-NT fibrosarcoma viability, CellTiter-Glo ATP luminescence, 48 h; 1.6% of 360,000 active; AID 686970; Potency, µM (series often up to 46.1 µM), for inactives: at the highest dose activity, negative = less viability, most hits filed as cytotoxic;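 also: NT is the 2HG producing partner of a matched IDH1 knockdown line; 0% = DMSO-treated cells and -100% = media-only wells without cells; nearly all actives have a fitted effect of over 55% in size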
#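 Toxicity toward the 2HG-producing NT line was scored as %Activity, normalised to DMSO and no-cell wells, from CellTiter-Glo luminescence after 48 hours' treatment.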
# KB-3-1 tox – KB-3-1 parental cell cytotoxicity; KB-3-1 viability, CellTiter-Glo ATP luminescence, 72 h; Potency, µM (series often up to 46.1 µM), actives largely listed as cytotoxic; 1.4% of 400,000 active; also: % is scaled to controls: 0 for no effect and ±100 for the full control effect; nearly all actives have a fitted effect of over 60% in size
#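 Here the drug-naive KB-3-1 line serves as comparator for MDR sub-line selectivity; cells received compound titrations, 72 h at 37 °C, then CellTiter-Glo readout.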
# MCF10A rereplic – induces DNA re-replication in MCF 10a normal breast cells. Potency, µM (doses to about 46.1 µM), without a hit: at the highest dose activity, positive = re-replication, usual class: activators. MCF 10A DNA re-replication, Hoechst nuclear intensity, 48 h. 2.9% of 350,000 active. AID 624296; also: % of control where 0% means no effect; nearly all actives have a fitted effect of over 50% in size
# * hit, by the source's call; i = inactive; ? = inconclusive; . = no result given; [ ] = dose if it differs, or a comment. The list is not random: actives were taken first. Their share in the collection is about 7.9%. Calls follow the shape of the dose curve; as a rule, active = well fitted curve in the direction sought with a large enough effect; inconclusive = small, poorly fitted or top-dose-only effect, or another doubt; inactive = no such curve, though single readings can be large; an effect the other way counts as inactive or inconclusive. Potency is read from the fitted curve at half-maximal effect.
SMILES,SW480 rerep,HT1080 IDH1KD tx,KB-V1 cytotox,HT1080-NT tox,KB-3-1 tox,MCF10A rereplic
CCOC(=O)N1CCN(S(=O)(=O)c2ccc(C)cc2)C1,?,2%,i,-4%,i,-1%
COc1cc(C(O)c2nc(-c3cccc(NC(C)=O)c3)cs2)ccc1F (centres undefined),.,-1%,i,2%,i,.
CC(C)n1ncc2c(C(=O)Nc3cccc(S(=O)(=O)N(C)C)c3)cc(C3CC3)nc21,10%,-3%,8.2µM*,-2%,?,?
Cc1cc(C)nc(NS(=O)(=O)c2ccc(NC(=O)C(C)Oc3ccccc3F)cc2)n1 (centres undefined),-16%,8%,i,-13%,i,-2%
O=[N+]([O-])c1ccc(N=Nc2ccc(O)c3ccccc23)cc1,?,?,15µM*,26µM*,?,?
CC1=NN(c2ccccc2)C(=O)/C1=C\C=C\c1ccccc1,?,3.7µM*,i,4.1µM*,i,?
COc1ccc(CNC(=O)c2cc3ccccc3o2)cc1OC,13%,-18%,8.2µM*,-9%,i,-1%
CC(C(=O)N1CCc2ccccc21)N1CCN(S(=O)(=O)c2ccc(C(F)(F)F)cc2)CC1 (centres undefined),-2%,2%,?,1%,i,0%
COc1cc2c(cc1OC)C(c1ccc(Br)cc1)CC(=O)N2 (centres undefined),?,-3%,i,-2%,i,0.65µM*
CC(C)C(OC(=O)CN1C(=O)COc2ccccc21)C(=O)NC1CCCC1 (centres undefined),-7%,2%,6.5µM*,15%,i,-2%
O=C(OCC(=O)N1CCN(c2ccccc2)CC1)c1cc(Cl)ccc1[N+](=O)[O-],-7%,-1%,.,-9%,.,?
S=C(Nc1ccccc1)N1CCCCCC1,-6%,5%,i,21%,i,2%
CCCCCC(=O)NNC(=O)c1c(O)c2ccccc2n(CC)c1=O,?,-14%,23µM*,-8%,?,?
Cc1ccc(S(=O)(=O)CC(=O)c2ccccc2)cc1,0%,20%,i,14%,i,-1%
COc1ccc(NC(=O)C2Cc3c(-c4ccc(NC(C)=O)cc4)ccnc3O2)cc1 (centres undefined),.,-22%,i,-13%,i,.
COc1cccc(/C=N/n2c(=S)n(C)c3cc(C)c(C)cc32)c1OC,-4%,-1%,16µM*,-3%,i,6%
Cc1cc(C)cc(N(C(=O)c2nsc(Cl)c2Cl)C(C(=O)NC2CCCC2)c2ccc(O)cc2)c1 (centres undefined),?,?,18µM*,-18%,i,?
FC(F)(F)c1cc(CCN2CCNC[C@H]2Cc2cccc3ccccc23)cc(C(F)(F)F)c1,?,?,i,-27%,i,16µM*
CC(NC(=O)c1ccccc1NC(=O)CN1CCc2ccccc2C1)c1ccccc1 (centres undefined),?,-29%,18µM*,-15%,?,26µM*
CCCNC(=O)CNC(=S)N(Cc1cc(OC)c(OC)c(OC)c1)C1CCCC1,-42%,1%,16µM*,4%,i,9%
COC(=O)c1ccccc1NC(=O)CCCS(=O)(=O)c1nc(-c2ccccc2OC)cc(C(F)(F)F)n1,.,.,i,.,i,.
C=CC(=O)N1C/C(=C/c2ccc(Cl)cc2)C(=O)/C(=C\c2ccc(Cl)cc2)C1,1.5µM*,2.9µM*,i,5.8µM*,?,?
O=C(COc1ccc2ccc(=O)oc2c1)N1CCN(c2ccccc2)CC1,0%,6%,?,-3%,i,2%
O=S(=O)(c1ccc(S(=O)(=O)N2CCC3(CC2)OCCO3)cc1)N1CCCC1,8%,4%,i,10%,i,-5%
COc1ccc(C(=O)c2[nH]c(N)c(C(=O)NCCc3c[nH]c4ccccc34)c2-c2ccc(Cl)c(F)c2)cc1,.,21µM*,i,?,?,.
SMILES,SW480 rerep,HT1080 IDH1KD tx,KB-V1 cytotox,HT1080-NT tox,KB-3-1 tox,MCF10A rereplic
CC[n+]1c(/C=C/c2ccc(N(C)C)cc2)ccc2ccccc21,-4%,10µM*,?,10µM*,?,-29%
CC(=O)NC/C(C)=N\Nc1ccc([N+](=O)[O-])cc1,8%,3.7µM*,i,4.6µM*,?,8%
COCCNC(=O)C(c1c[nH]c2ccccc12)N(C(=O)c1snc(C(N)=O)c1N)c1cccc(OC)c1 (centres undefined),-96%,13%,i,-8%,i,5%
CNC(=S)N(Cc1ccc(OC)cc1)C1CC(=O)N(c2ccc(Cl)cc2)C1=O (centres undefined),1%,-30%,i,-23%,?,13%
Cc1cc(NCCCn2ccnc2)n2nc(C)c(-c3ccc(Cl)cc3)c2n1,3%,11µM*,23µM*,-26%[9.24 µM],?,21%
O=C(CCCN1C(=O)/C(=C\c2cccc(Br)c2)SC1=S)Nc1cccnc1,26%,13µM*,i,16µM*,i,8.2µM*
COc1cccc(NC(=O)Nc2ccncc2)c1,0%,-1%,i,6%,i,-6%
CC1CCCC(C)N1C(=O)CNCc1ccc2c(c1)OCO2 (centres undefined),-4%,1%,i,-1%,i,1%
COc1ccccc1CCc1nnc(CCC(=O)N(C)Cc2cccc3ncccc23)o1,0%,-8%,8.2µM*,-3%,i,?
CCCn1c(NC(=O)c2cccc(S(=O)(=O)N3CCCC3)c2)nc2ccccc21,?,?,16µM*,?,16µM*,18µM*
C=CCOC(=O)C(C#N)c1nc2ccccc2nc1N1CCN(Cc2ccc3c(c2)OCO3)CC1 (centres undefined),3%,-3%,23µM*,-2%,i,7%
C=CCOc1ccc(CNc2ccc(NC(=O)CCC)cc2)cc1OCC,-11%,-6%,?,0%,i,7%
COC(=O)c1c(C)oc2ccc(N(C(=O)c3ccncc3)S(=O)(=O)c3ccc(C)cc3C)cc12,24%,?,?,23µM*,?,15µM*
CCOC(=O)c1sc2nc(C)cc(C)c2c1N,?,-16%,i,0%,i,18µM*
Cc1ccc(-n2c(SCc3ccc(C#N)cc3)nnc2-c2ccccn2)cc1,-17%,4%,i,8%,i,2%
CCN1CCN(Cc2c(O)ccc3c(=O)c(Oc4ccccc4Cl)c(C(F)(F)F)oc23)CC1,.,.,i,.,i,.
COc1ccc(/C=C2\SC(=O)N(CC(=O)Nc3cccc(C)c3)C2=O)cc1O,?,?,i,?,i,21µM*
